Laboratory results from PubChem BioAssay (NCATS).
Where “and” joins values, the source holds several entries; their conditions need not be identical. Equal values may be shown once. Inconclusive results are not listed. Calls of active or inactive are those of the source. Unless noted, calls come from the whole dose curve; as a rule, active = well fitted curve in the direction sought with a large enough effect; inconclusive = small, poorly fitted or top-dose-only effect, or another doubt; inactive = no such curve, though single readings can be large; an effect the other way counts as inactive or inconclusive.

Legend:
[1] = molecular target: Phosphoglycerate kinase, glycosomal (Trypanosoma brucei brucei) (UniProt P07378); assay: qHTS Validation Assay to Find Inhibitors of Phosphoglycerate Kinase (AID 504547);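 note: control wells lack PGK and mark full inhibition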
Sequence of Phosphoglycerate kinase, glycosomal (Trypanosoma brucei brucei) (P07378 whole entry, looked up): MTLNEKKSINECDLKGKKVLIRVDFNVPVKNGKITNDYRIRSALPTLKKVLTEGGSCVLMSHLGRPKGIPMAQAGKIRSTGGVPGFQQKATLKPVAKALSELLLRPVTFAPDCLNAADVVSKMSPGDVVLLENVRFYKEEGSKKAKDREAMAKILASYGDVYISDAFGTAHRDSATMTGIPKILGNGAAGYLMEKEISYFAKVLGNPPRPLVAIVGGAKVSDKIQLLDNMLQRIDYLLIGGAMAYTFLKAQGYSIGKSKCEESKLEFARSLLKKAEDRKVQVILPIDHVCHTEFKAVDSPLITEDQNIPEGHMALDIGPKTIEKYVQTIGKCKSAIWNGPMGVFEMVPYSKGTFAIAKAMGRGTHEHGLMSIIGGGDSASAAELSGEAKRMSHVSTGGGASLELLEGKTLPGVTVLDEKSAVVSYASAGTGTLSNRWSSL
Outline: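 Luminescence end-point (Kinase-Glo Plus, 10 min) after a 60 min room-temperature coupled reaction. GAPDH at 100nM final supplies 1,3-BPG to PGK. Buffer: 100mM TEA pH 7.6, 5mM MgCl2, 0.01% Tween-20. Wells lacking PGK served as controls.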

[2] = molecular target: phosphoglycerate mutase (Leishmania major) (UniProt Q4Q090); assay: qHTS Validation Assay to Find Inhibitors of Phosphoglycerate Mutase (AID 504548); note: series mostly up to about 58 µM; % is set by controls: 0 for no effect and ±100 for the full control effect
Sequence of phosphoglycerate mutase (Leishmania major) (Q4Q090 1-553): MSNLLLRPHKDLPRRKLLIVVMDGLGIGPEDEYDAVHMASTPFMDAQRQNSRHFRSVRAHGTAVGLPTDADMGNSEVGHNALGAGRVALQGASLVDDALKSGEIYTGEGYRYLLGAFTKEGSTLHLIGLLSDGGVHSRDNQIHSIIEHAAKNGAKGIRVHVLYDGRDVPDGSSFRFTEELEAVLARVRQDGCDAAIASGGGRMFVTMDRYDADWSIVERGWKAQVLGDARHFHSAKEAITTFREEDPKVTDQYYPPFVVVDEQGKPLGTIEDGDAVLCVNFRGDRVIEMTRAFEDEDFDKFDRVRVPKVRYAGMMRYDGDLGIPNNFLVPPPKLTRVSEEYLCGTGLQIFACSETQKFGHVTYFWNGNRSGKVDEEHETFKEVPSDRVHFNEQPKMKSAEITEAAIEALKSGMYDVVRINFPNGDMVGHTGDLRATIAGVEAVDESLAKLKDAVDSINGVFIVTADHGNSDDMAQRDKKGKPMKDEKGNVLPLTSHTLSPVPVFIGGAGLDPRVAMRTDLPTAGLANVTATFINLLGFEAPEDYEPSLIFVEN
Outline: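 Lm PGAM 1.25nM final; 100 mM TEA pH 7.6, 5 mM MgCl2, 0.01% Tween-20; 45 min RT; Kinase-GloPlus, 10 min; end-point luminescence. Enzyme-free wells as negative controls.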

[3] = molecular target: Ubiquitin carboxyl-terminal hydrolase 1 (Homo sapiens) (UniProt O94782); assay: Inhibitors of USP1/UAF1: Pilot qHTS (AID 504865); note: nearly all actives have a fitted effect of over 35% in size; note: potency is the fitted concentration of half-maximal effect
Outline: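 1nM USP1/UAF1 + cpd, 15 min RT; start w/ Ub-Rho 150nM final; kinetic FL 480/540 nm, 6 reads q60 s. Buffer 50mM HEPES pH 7.8, 0.5mM EDTA, 1mM TCEP, 0.01% Tween-20, 0.1 mg/ml BSA.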

[4] = qHTS for Inhibitors of ATXN expression: Validation of Cytotoxic Assay (AID 588349); note: potency is the fitted concentration of half-maximal effect
Outline: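 Cytotoxicity counter-screen: HEK293 cells exposed to compound titrations, 72 hr, 37 degrees C. Read-out is intracellular ATP (CellTiter Glo luminescence) as a viability measure.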

[5] = qHTS for Inhibitors of ATXN expression: Validation (AID 588378); note: nearly all actives have a fitted effect of over 75% in size; note: potency is the fitted concentration of half-maximal effect
Outline: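 Cells: HEK293-ATXN2-FFLuc, phenol-red free DMEM, 2 h attachment. Compound pin-transfer, 24 h, 37 degrees C, 5% CO2. CellTiter-Fluor 30 min, Ex405/Em525; Bright-Glo 5 min, luminescence 2 s exposure.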

[6] = molecular target: DNA dC->dU-editing enzyme APOBEC-3G (Homo sapiens) (UniProt Q9HC16); assay: qHTS for inhibitors of Vif-A3G interactions: Validation (AID 588379); note: 0% is about no effect
Sequence of DNA dC->dU-editing enzyme APOBEC-3G (Homo sapiens) (Q9HC16 whole entry, looked up): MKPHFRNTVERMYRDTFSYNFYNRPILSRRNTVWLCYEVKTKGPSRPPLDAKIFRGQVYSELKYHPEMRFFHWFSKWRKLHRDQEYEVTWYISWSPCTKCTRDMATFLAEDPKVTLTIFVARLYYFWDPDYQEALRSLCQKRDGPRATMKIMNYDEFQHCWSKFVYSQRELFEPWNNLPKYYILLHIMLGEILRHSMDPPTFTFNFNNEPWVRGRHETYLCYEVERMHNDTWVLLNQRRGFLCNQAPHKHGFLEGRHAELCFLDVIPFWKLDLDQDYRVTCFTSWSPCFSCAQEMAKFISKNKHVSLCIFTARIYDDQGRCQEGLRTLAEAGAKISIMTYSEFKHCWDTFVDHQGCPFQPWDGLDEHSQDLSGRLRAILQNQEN
Outline: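 Yellow fluorescence (Ex 488, Em 500-530) of Vif-coexpressing HeLa A3G-eYFP cells, scanned by Acumen cytometer, reports blocked A3G degradation. Cells plated at 700/well overnight at 37 deg C before compound addition, then a further overnight compound incubation at 37 deg C.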

[7] = molecular target: Bile acid receptor (Homo sapiens) (UniProt Q96RI1); assay: qHTS assay for small molecule antagonists of farnesoid X receptor signaling (AID 588526; calls by dose curve; note: % is set by controls: 0 for no effect and ±100 for the full control effect)
Sequence of Bile acid receptor (Homo sapiens) (Q96RI1 whole entry, looked up): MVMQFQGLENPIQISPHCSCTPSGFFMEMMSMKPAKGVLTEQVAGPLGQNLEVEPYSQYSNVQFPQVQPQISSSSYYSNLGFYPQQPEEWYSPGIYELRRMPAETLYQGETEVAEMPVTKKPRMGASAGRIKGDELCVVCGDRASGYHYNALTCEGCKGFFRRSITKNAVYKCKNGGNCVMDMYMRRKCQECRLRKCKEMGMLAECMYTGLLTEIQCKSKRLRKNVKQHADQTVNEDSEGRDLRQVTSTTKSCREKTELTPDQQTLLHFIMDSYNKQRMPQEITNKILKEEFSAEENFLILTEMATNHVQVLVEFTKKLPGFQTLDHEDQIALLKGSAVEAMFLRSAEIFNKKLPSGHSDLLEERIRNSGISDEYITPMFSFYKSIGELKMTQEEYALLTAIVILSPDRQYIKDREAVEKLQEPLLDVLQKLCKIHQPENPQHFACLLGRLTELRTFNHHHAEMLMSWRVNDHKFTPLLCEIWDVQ
Outline: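 Beta-lactamase reporter antagonist mode: HEK293T FXR-UAS-bla cells, titrated compound, CDCA stimulation, 16 h 37 C, CCF4 dye 2 h RT. Data normalized to CDCA 50 uM and DMSO; Hill-fit IC50.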

[8] = qHTS assay for small molecule antagonists of peroxisome proliferator-activated receptor delta signaling (AID 588535; active = well fitted inhibition curve with a large enough effect in the signal ratio, with a control signal flat, not every such curve was filed as active; the % refers to the signal ratio;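 for max response: cells co-treated with a PPAR-delta agonist as stimulator during compound exposure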); conditions: HEK293T PPARd-UAS-bla, beta-lactamase FRET ratio, 18 h; 460 nm channel
Outline: (§1)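 Antagonist-mode qHTS using GeneBLAzer PPAR-delta-UAS-bla HEK293T cells; compound exposure 18 hrs at 37 C over a titration. Ratiometric CCF4 fluorescence at 460/530 nm; concentration-response points fitted to the Hill equation.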

[9] = molecular target: Peroxisome proliferator-activated receptor delta (Homo sapiens) (UniProt Q03181); assay: as above
Sequence of Peroxisome proliferator-activated receptor delta (Homo sapiens) (Q03181 whole entry, looked up): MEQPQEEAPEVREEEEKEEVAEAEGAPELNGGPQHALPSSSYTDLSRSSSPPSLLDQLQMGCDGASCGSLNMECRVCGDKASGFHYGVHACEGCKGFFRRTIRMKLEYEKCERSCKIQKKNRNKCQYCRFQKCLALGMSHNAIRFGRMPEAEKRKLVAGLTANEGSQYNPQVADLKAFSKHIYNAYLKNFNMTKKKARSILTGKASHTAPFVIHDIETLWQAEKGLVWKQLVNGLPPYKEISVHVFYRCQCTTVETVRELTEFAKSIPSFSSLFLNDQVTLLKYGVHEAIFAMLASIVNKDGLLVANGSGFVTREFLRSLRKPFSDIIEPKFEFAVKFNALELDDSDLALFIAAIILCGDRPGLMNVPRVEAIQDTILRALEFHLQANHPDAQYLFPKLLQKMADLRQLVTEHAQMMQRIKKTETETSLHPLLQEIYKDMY
Outline: as §1

[10] = molecular target: Peroxisome proliferator-activated receptor gamma (Homo sapiens) (UniProt P37231); assay: qHTS assay for small molecule agonists of peroxisome proliferator-activated receptor gamma signaling (AID 588536; active = well fitted curve in the direction sought with a large enough effect in the signal ratio, with a control signal flat, not every such curve was filed as active; the % refers to the signal ratio;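 note: 0% = DMSO basal wells and 100% = rosiglitazone at 2 µM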)
Sequence of Peroxisome proliferator-activated receptor gamma (Homo sapiens) (P37231 whole entry, looked up): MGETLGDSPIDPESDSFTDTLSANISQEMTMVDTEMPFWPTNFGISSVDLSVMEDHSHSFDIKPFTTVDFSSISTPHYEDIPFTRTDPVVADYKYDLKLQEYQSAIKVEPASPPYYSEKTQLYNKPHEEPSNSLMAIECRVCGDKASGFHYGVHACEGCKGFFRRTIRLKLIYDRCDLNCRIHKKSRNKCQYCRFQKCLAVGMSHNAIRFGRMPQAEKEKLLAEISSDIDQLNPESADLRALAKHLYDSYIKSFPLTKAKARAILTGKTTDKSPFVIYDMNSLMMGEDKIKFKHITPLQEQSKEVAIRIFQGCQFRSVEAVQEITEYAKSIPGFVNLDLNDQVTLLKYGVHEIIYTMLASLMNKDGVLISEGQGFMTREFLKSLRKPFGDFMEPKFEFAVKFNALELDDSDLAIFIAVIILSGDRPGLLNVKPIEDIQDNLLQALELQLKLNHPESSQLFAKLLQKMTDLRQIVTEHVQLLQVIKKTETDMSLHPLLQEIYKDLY
Outline: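 Compound treatment: 16 h, 37 C, HEK293 GeneBLAzer cells. Detection: CCF4, 2 h RT. Values: Hill-fit EC50, efficacy as % of 2 uM rosiglitazone.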

[11] = molecular target: Peroxisome proliferator-activated receptor gamma (Homo sapiens) (UniProt P37231); assay: qHTS assay for small molecule antagonists of peroxisome proliferator-activated receptor gamma signaling (AID 588537; active = well fitted inhibition curve with a large enough effect in the signal ratio, with a control signal flat, not every such curve was filed as active; the % refers to the signal ratio;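 note: reporter cells co-stimulated with 50 nM rosiglitazone agonist during compound treatment; % of control where 0% means no effect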)
Outline: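 Cell-based beta-lactamase assay; GW9662 served as the antagonist control. Stimulation used rosiglitazone, final 50 nM, 16 h, 37 C.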

[12] = molecular target: Vitamin D3 receptor (Homo sapiens) (UniProt P11473); assay: qHTS assay for small molecule antagonists of vitamin D receptor signaling (AID 588541; calls by dose curve;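 note: receptor activated by calcitriol during compound treatment; series mostly up to about 77 µM; % is set by controls: 0 for no effect and ±100 for the full control effect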)
Sequence of Vitamin D3 receptor (Homo sapiens) (P11473 whole entry, looked up): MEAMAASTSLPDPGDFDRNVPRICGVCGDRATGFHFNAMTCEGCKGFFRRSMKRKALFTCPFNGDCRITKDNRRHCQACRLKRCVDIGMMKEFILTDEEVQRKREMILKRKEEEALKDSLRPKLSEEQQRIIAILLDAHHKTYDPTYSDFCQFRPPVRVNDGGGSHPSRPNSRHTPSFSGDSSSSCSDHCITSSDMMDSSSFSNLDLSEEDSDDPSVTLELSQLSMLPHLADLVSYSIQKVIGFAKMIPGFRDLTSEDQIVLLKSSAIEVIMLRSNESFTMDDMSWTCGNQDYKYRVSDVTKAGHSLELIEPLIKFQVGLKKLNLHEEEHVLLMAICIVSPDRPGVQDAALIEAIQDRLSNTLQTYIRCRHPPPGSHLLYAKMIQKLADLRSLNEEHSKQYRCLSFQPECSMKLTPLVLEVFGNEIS
Outline: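 Antagonist-mode beta-lactamase reporter assay: HEK293T VDR-UAS-bla cells were exposed to titrated compound alongside 1-alpha,25-dihydroxyvitamin D3 at 3 nM final for 16 h. Values were normalized to the 50 nM agonist control and DMSO basal, with IC50 and efficacy from Hill equation fits.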

[13] = molecular target: Vitamin D3 receptor (Homo sapiens) (UniProt P11473); assay: qHTS assay for small molecule agonists of vitamin D receptor signaling (AID 588543; calls by dose curve;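 note: 0% = DMSO basal and 100% = reference agonist control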)
Outline: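 β-lactamase reporter, VDR-UAS-bla HEK293T, agonist mode. Cells plated 5 h at 37 °C, compound titration 16 h at 37 °C, CCF4 dye 2 h RT, ratio 460/530 nm. Hill fit → EC50, efficacy vs 50 nM 1α,25-(OH)2D3.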

[14] = molecular target: Peptidyl-prolyl cis-trans isomerase NIMA-interacting 1 (Homo sapiens) (UniProt Q13526); assay: qHTS Validation Assay to Find Inhibitors of Pin1 (AID 504536; active = well fitted inhibition curve with a large enough effect in the polarisation, with a control signal flat, not every such curve was filed as active; the % refers to the polarisation;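 note: 0% = full Pin1 enzyme wells and -100% = no-enzyme wells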)
Sequence of Peptidyl-prolyl cis-trans isomerase NIMA-interacting 1 (Homo sapiens) (Q13526 whole entry, looked up): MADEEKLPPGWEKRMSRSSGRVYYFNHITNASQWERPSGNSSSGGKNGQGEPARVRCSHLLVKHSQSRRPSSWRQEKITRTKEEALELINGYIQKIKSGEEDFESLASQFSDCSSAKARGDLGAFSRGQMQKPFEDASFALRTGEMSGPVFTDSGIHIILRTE
Outline: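 Fluorescence polarization competition: compounds (titration) displace HiFluor-488-labeled Pin1-1b peptide from Pin1 (0.3 uM final) in pH 7.5 HEPES buffer with DTT, 10 min at room temperature; %Activity normalized to no-enzyme wells, curves fitted.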

[15] = molecular target: Estrogen receptor (Homo sapiens) (UniProt P03372); assay: qHTS assay for small molecule antagonists of estrogen receptor alpha signaling (AID 588513; active = well fitted curve in the direction sought with a large enough effect in the signal ratio, with a control signal flat, not every such curve was filed as active; the % refers to the signal ratio; note: % is set by controls: 0 for no effect and ±100 for the full control effect)
Sequence of Estrogen receptor (Homo sapiens) (P03372 whole entry, looked up): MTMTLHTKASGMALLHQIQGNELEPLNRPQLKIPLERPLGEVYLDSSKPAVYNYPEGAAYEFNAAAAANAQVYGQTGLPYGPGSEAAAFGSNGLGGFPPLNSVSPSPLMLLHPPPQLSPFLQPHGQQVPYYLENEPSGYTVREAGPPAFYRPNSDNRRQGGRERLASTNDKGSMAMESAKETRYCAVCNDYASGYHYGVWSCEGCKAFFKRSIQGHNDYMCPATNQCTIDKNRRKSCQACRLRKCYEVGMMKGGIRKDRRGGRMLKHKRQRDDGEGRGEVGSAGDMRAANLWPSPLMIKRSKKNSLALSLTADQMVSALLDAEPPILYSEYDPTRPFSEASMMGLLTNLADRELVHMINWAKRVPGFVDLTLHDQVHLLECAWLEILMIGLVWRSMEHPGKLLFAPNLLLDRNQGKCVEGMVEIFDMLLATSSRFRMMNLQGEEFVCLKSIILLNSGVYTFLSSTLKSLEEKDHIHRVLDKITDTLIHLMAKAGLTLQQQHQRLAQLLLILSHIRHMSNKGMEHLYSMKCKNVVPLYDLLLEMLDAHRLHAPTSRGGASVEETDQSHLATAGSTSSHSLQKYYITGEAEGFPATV
Outline: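 Beta-lactamase reporter, antagonist mode, HEK 293 GripTite cells; 0.5nM E2 stimulus, 18 h, 37 C; CCF4 dye 2 h RT; fluorescence. IC50 and efficacy from Hill fits, normalized to E2 and DMSO.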

[16] = molecular target: Estrogen receptor (Homo sapiens) (UniProt P03372); assay: qHTS assay for small molecule agonists of estrogen receptor alpha signaling (AID 588514; calls by dose curve;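 note: 0% = vehicle only and 100% = reference agonist; nearly all actives have a fitted effect of over 70% in size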)
Outline: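 Read-out: CCF4 fluorescence from a beta-lactamase reporter in ER-alpha-UAS-bla HEK 293 cells after 18 hrs of compound exposure at 37 C. Normalized to 20 nM 17-beta-estradiol (100%) and DMSO (0%).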

[17] = molecular target: Glucocorticoid receptor (Homo sapiens) (UniProt P04150); assay: qHTS assay for small molecule agonists of glucocorticoid receptor signaling (AID 588532; active = well fitted curve in the direction sought with a large enough effect in the signal ratio, with a control signal flat; the % refers to the signal ratio;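 note: 100% = dexamethasone at 0.1 µM and 0% = DMSO only wells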); conditions: HeLa MMTV-bla, beta-lactamase ratio, agonist, 18 h; stronger effect = higher value; percent of dexamethasone control, DMSO zero
Sequence of Glucocorticoid receptor (Homo sapiens) (P04150 whole entry, looked up): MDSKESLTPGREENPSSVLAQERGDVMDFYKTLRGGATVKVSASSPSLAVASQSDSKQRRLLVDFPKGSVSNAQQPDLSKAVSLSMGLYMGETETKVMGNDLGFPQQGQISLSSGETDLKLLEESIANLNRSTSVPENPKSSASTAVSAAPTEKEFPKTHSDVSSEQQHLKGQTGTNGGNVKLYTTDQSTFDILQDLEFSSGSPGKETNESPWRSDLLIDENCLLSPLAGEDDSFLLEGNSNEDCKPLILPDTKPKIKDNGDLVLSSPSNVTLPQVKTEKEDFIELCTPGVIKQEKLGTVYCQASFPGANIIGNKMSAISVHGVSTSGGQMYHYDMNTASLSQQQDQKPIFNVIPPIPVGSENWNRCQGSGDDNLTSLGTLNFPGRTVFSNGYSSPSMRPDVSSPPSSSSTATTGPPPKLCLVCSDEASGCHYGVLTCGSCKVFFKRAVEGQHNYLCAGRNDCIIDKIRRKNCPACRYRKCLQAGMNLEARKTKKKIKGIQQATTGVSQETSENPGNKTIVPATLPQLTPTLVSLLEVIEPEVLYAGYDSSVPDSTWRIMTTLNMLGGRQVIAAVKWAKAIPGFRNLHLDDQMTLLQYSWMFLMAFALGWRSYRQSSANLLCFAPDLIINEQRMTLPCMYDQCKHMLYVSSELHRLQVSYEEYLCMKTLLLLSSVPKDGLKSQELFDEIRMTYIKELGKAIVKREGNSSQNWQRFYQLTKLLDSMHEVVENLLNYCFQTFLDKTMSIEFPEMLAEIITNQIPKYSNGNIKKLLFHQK
Outline: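 Using MMTV-bla HeLa cells in medium with 1% stripped FBS and 25 mM HEPES, compounds were titrated and incubated overnight-length (18 h). Beta-lactamase cleavage of CCF4 was quantified by dual-emission fluorescence.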

[18] = molecular target: Glucocorticoid receptor (Homo sapiens) (UniProt P04150); assay: qHTS assay for small molecule antagonists of glucocorticoid receptor signaling (AID 588533; active = well fitted inhibition curve with a large enough effect in the signal ratio, with a control signal flat, not every such curve was filed as active; the % refers to the signal ratio)
Outline: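 Antagonist-mode qHTS: compound titrations added to GRE-bla HeLa cells, then dexamethasone 2 nM final; 18 h, 37 C. CCF4 FRET fluorescence normalized to dexamethasone and DMSO; IC50 from Hill fit.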

OCCN1CCN(CCCN2c3ccccc3Sc3ccc(Cl)cc32)CC1
inactive: outcome [1] | outcome [2] | Potency [3]

NC1CCN(c2cccc(Cl)n2)CC1
inactive: outcome [1] | outcome [2] | Potency [3] | Potency [4] | Potency [5] | outcome [6]

CSc1ccc2c(c1)N(CCC1CCCCN1C)c1ccccc1S2 (centres undefined)
active: Potency [4] 25.1 µM
inactive: outcome [1] | outcome [2] | Potency [3]

CN(C)CCOC(C)(c1ccccc1)c1ccccn1 (centres undefined)
-48.6%: max response [8]
inactive: outcome [1] | outcome [2] | Potency [3] | Potency [4] | Potency [5] | outcome [7] | outcome [9] | outcome [10] | outcome [11] | outcome [12] | outcome [13]

CN(C)CC[C@@H](c1ccc(Cl)cc1)c1ccccn1
inactive: outcome [1] | outcome [2] | Potency [3] | Potency [4] | Potency [5]

CCN(CC)CCNC(=O)c1cc(Cl)c(N)cc1OC
inactive: outcome [1] | outcome [2] | Potency [3] | Potency [4] | Potency [5]

COc1ccc(Cl)cc1C(=O)NCCc1ccc(S(=O)(=O)NC(=O)NC2CCCCC2)cc1
inactive: outcome [1] | outcome [2] | Potency [3] | Potency [4] | Potency [5] | outcome [6] | outcome [7] | outcome [10]

Nc1cc(=O)[nH]c(N)n1
inactive: outcome [14] | outcome [1] | outcome [2] | Potency [3] | Potency [4] | Potency [5] | outcome [6]

CC1=C(CC(=O)O)c2cc(F)ccc2/C1=C\c1ccc(S(C)=O)cc1 (centres undefined)
inactive: outcome [1] | outcome [2] | Potency [3] | Potency [4] | Potency [5] | outcome [6]

CC(C)(C)c1onc(OCP(=O)(O)O)c1CC(N)C(=O)O (centres undefined)
inactive: outcome [1] | outcome [2] | Potency [3] | Potency [4] | Potency [5]

CC1=C(CC(=O)O)c2cc(F)ccc2/C1=C\c1ccc(S(C)(=O)=O)cc1
inactive: outcome [1] | outcome [2] | Potency [3] | Potency [4] | Potency [5]

CC(C)NC[C@H](O)c1ccc(O)c(O)c1
inactive: outcome [1] | outcome [2] | Potency [3] | Potency [4] | outcome [6]

CC(CN(C)C)CN1c2ccccc2CCc2ccccc21 (centres undefined)
inactive: outcome [1] | outcome [2] | Potency [3]

COCCOC(=O)C1=C(C)NC(C)=C(C(=O)OC/C=C/c2ccccc2)C1c1cccc([N+](=O)[O-])c1 (centres undefined)
inactive: outcome [1] | outcome [2]

CSc1ccc2c(c1)C(N1CCN(C)CC1)Cc1ccccc1S2 (centres undefined)
inactive: outcome [14] | outcome [1] | outcome [2]
active: Potency [4] 31.6 µM | Potency [5] 14.1 µM

O=C1N=C(O)CN1/N=C/c1ccc(-c2ccc([N+](=O)[O-])cc2)o1
inactive: outcome [1] | outcome [2] | Potency [3] | Potency [4] | Potency [5]

C[C@]12C[C@H](O)[C@H]3[C@@H](CCC4=CC(=O)CC[C@@]43C)[C@@H]1CC[C@@H]2C(=O)CO
57.2%: max response [8]
inactive: outcome [1] | outcome [2] | Potency [3] | Potency [4] | Potency [5] | outcome [15] | outcome [16] | outcome [7] | outcome [9] | outcome [10] | outcome [11]

Nc1ncnc2c1ncn2[C@@H]1O[C@H](CO)[C@@H](O)[C@H]1O
inactive: outcome [1] | outcome [2] | Potency [3] | Potency [4] | Potency [5] | outcome [6]

CC(C)C(=O)c1c(C(C)C)nn2ccccc12
inactive: outcome [14] | outcome [1] | outcome [2] | Potency [3] | Potency [4] | Potency [5] | outcome [6]

CC1=C(/C=C/C(C)=C/C=C/C(C)=C/C(=O)O)C(C)(C)CCC1
53.7% and 67%: max response [8]
active: Potency [3] 79.4 µM
inactive: outcome [1] | outcome [2] | Potency [4] | Potency [5] | outcome [6] | activation [17] 3.3% and -6.04% | outcome [18] | outcome [9] | outcome [11] | outcome [12] | outcome [13]

CCCCCCCCCCCCCCCC(=O)NCCO
inactive: outcome [1] | outcome [2] | Potency [3] | Potency [4] | Potency [5] | outcome [6]

CC(C(O)c1ccc(O)cc1)N1CCC(Cc2ccccc2)CC1 (centres undefined)
inactive: outcome [1] | outcome [2] | Potency [3]

CCN(CC)CCOC(=O)C1(C2CCCCC2)CCCCC1
inactive: outcome [14] | outcome [1] | outcome [2] | Potency [3]

CC(=O)OCC(=O)[C@@]1(O)CC[C@H]2[C@@H]3CCC4=CC(=O)CC[C@]4(C)[C@H]3C(=O)C[C@@]21C
inactive: outcome [1] | outcome [2] | Potency [3] | Potency [4] | Potency [5]

COC(=O)C1=C(C)NC(C)=C(C(=O)OC)C1c1ccccc1[N+](=O)[O-]
inactive: outcome [14] | outcome [1] | outcome [2] | outcome [6] | outcome [15] | activation [17] -7.74% | outcome [13]

C[C@](N)(Cc1ccc(O)cc1)C(=O)O
inactive: outcome [1] | outcome [2] | Potency [3] | Potency [4] | Potency [5]

CC(C)(C)[C@]1(O)CCN2C[C@H]3c4ccccc4CCc4cccc(c43)[C@@H]2C1
inactive: outcome [1] | outcome [2] | Potency [3] | Potency [4] | Potency [5]

C#CCN(C)Cc1ccccc1
inactive: outcome [1] | outcome [2] | Potency [3] | Potency [4] | Potency [5]
